Screening results as filed in PubChem.
FLuc inh – blocks purified firefly luciferase enzyme activity | P08659 | purified P. pyralis luciferase, luminescence, biochemical | Potency, µM (series often up to 115 µM), hits mostly inhibitors | 76,000 tested, 2.5% active | AID 1347043; further: nearly all actives have a fitted effect of over 65% in size
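Luminescence read by CCD imager after adding enzyme (10nM final) to wells holding compound, titrated in qHTS. Substrates 10uM each D-luciferin and ATP; buffer 50mM Tris acetate pH 7.5, 10mM Mg acetate, Tween-20, BSA.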
HEK293 tox – cytotoxic compounds in HEK 293 cells. HEK 293 viability, ATP luminescence (CellTiter-Glo), 48-72 h. Potency, µM (top dose mostly 115 µM), actives largely listed as inhibitors. 94,000 tested, 6.6% active. AID 1345083; further: nearly all actives have a fitted effect of over 60% in size
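HEK 293 seeded at 250 cells/well receive compound via pintool. After 48 or 72 hr at 37 degree Celsius, 5% CO2 and 95% humidity, CellTiter-Glo is dispensed and luminescence read following 10 min at room temperature.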
hNpr1 antagonist – antagonists of human natriuretic peptide receptor Npr1. HEK293 hNpr1 GloSensor cGMP, ANP-stimulated luminescence. Potency, µM (top dose mostly 46.3 µM), hits mostly inhibitors. 76,000 tested, 1.6% active; calls by dose curve; further: nearly all actives have a fitted effect of over 60% in size
Target sequence (P16066 whole entry, looked up): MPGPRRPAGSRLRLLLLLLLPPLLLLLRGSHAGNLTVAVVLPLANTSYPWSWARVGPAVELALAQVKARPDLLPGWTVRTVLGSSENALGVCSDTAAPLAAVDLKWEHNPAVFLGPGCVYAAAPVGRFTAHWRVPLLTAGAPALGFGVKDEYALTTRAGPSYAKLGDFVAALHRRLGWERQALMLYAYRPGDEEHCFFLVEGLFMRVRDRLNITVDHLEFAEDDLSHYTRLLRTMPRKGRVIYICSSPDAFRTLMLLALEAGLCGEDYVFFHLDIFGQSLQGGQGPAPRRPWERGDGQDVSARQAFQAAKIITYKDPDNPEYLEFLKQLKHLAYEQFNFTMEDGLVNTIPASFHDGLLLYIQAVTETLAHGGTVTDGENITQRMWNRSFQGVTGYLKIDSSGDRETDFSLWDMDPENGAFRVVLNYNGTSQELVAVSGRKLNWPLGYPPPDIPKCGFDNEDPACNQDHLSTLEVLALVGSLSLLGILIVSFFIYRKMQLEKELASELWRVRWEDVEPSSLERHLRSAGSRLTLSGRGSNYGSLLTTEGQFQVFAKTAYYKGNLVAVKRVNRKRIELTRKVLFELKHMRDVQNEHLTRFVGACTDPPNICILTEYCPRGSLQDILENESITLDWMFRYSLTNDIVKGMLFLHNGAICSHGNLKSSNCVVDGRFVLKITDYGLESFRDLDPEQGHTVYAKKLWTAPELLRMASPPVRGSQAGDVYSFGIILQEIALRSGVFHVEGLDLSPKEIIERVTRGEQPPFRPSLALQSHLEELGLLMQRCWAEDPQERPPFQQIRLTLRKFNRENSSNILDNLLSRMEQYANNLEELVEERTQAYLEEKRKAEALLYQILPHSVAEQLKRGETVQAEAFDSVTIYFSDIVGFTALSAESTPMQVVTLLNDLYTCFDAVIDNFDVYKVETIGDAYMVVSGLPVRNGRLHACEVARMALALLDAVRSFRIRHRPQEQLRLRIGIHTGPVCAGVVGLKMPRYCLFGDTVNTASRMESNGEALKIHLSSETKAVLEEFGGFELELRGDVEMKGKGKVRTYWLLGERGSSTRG
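Compound pre-incubated 30 min at room temperature on GloSensor-loaded HEK293 cells stably carrying hNpr1 and the pGS-40F cGMP biosensor. Stimulation uses hNppA at 0.1 nM final; luminescence is taken at baseline and 20 min post-agonist.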
3T3 cytotox – cytotoxic compounds in NIH 3T3 cells; NIH 3T3 viability, CellTiter-Glo ATP luminescence, 48-72 h; Potency, µM (doses to about 96.7 µM), usual class: inhibitors; 94,000 tested, 4.3% active; further: nearly all actives have a fitted effect of over 55% in size
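Cytotoxicity is measured as loss of cellular ATP: NIH 3T3 cells (400/well) are exposed to compound for 48 or 72 hr at 37 °C, then CellTiter-Glo luminescence is imaged after 10 min at room temperature.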
Large screens that a line does not name were inactive. Only some compounds are listed: those with a hit (about 11% of all), similar ones and a draw of the others. Unless noted, the call rests on the fitted dose curve; in most records, active means well fitted curve in the direction sought with a large enough effect; inconclusive means small, poorly fitted or top-dose-only effect, or another doubt; inactive means no such curve, though single readings can be large; an effect the other way counts as inactive or inconclusive.

O=C(N[C@H]1CO[C@H]2[C@@H]1OC[C@@H]2n1nnnc1Oc1ccccc1)c1cncnc1	none
Cc1nc2cnccn2c1C(=O)NCC(F)(F)F	none (no result: FLuc inh, hNpr1 antagonist)
CN1CCCN(S(=O)(=O)c2cccc(Cl)c2)c2ccccc21	HEK293 tox 39.8µM, 3T3 cytotox inconclusive
COc1cccc(CCC(=O)N2CCC(Cc3nc(-c4cnccn4)no3)CC2)c1	none
O=C(NC1CCCC1)NC1CCN(Cc2cccc(-c3cccs3)c2)CC1	HEK293 tox inconclusive (no result: FLuc inh, hNpr1 antagonist)
COc1nc(C)c(C(=O)N2CCn3nc(CO)cc3C2)s1	none
CCOCCOC1CCN(C(=O)c2cc(-c3cccc(OC)c3)n[nH]2)CC1	FLuc inh 25.1µM
Cc1ccsc1CN1CC(Oc2ccc(-c3noc(C4CCOCC4)n3)cc2)C1	HEK293 tox 20µM, 3T3 cytotox 39.8µM (no result: FLuc inh, hNpr1 antagonist)
CC(=O)NC1CCCN(Cc2cccc(-c3ccc(C)c(Cl)c3)c2)C1 (stereo not drawn)	HEK293 tox 20µM, 3T3 cytotox 35µM (no result: FLuc inh, hNpr1 antagonist)
CN1c2cc(C(=O)N3CCN(c4ccccc4)CC3)ccc2C(=O)N2CCCCCC21 (stereo not drawn)	HEK293 tox inconclusive, 3T3 cytotox inconclusive
O=C1CO[C@H]2CCN(Cc3ccccc3Cl)CC[C@@H]2N1c1ccccc1	HEK293 tox 79.4µM, 3T3 cytotox inconclusive
C=CCOC(=O)C1=C(C)N=C2SC=C(CC(=O)N3CCCC3)N2C1c1ccc(OC)cc1OC (stereo not drawn)	HEK293 tox inconclusive
CC(C)N1CCN(C(=O)C2(CCO)CC23CCOCC3)CC1 (stereo not drawn)	none (no result: FLuc inh, hNpr1 antagonist)
COc1ccc(C(=O)N2CCOC[C@H](Oc3cccnc3)C2)cc1	none
C[S+](=O)([O-])NCc1nnc2n1C(C(=O)NCCc1ccccc1F)CC2 (stereo not drawn)	none (no result: FLuc inh, hNpr1 antagonist)
COCC1CN(C)CC12CCN(Cc1cccc(OC)c1OC)CC2 (stereo not drawn)	none
Cn1ncc2c(C(=O)NCCc3ccccn3)cc(-c3cccc(C(F)(F)F)c3)nc21	HEK293 tox 31.6µM, 3T3 cytotox inconclusive (no result: FLuc inh, hNpr1 antagonist)
COC(=O)N1CCCC(C(=O)N2CCC(c3nc4ncccc4[nH]3)C2)C1 (stereo not drawn)	none (no result: FLuc inh, hNpr1 antagonist)
Cc1cc(Cn2cc3c4c(cccc42)[C@H](CC(C)C)N[C@H](C(=O)NC(C)C)C3)no1	HEK293 tox 44.7µM, 3T3 cytotox 50.1µM
CC(C)CCN1CCC2(CC1)CC(=O)N(c1ccccc1)c1ccccc1O2	HEK293 tox 44.7µM, hNpr1 antagonist inconclusive, 3T3 cytotox inconclusive
Cc1nn(-c2ccccc2)c2c1C(C(C)C)N(C1CCN(C(=O)C3CC3)CC1)C2=O (stereo not drawn)	none (no result: FLuc inh, hNpr1 antagonist)
Cc1ccsc1C(=O)Nc1ccc(-c2nnc3n2CCCC3)cc1	FLuc inh 35.5µM, 3T3 cytotox inconclusive
Cc1ccccc1S(=O)(=O)N1CCCCC1c1nc(CCOCC2CCOCC2)no1 (stereo not drawn)	HEK293 tox inconclusive (no result: FLuc inh, hNpr1 antagonist)
CN(CCCc1nccn1C)C(=O)[C@H]1CCC[C@H](O)C1	none
CC(C)CNC(=O)CC(c1cccc([N+](=O)[O-])c1)c1c[nH]c2ccccc12 (stereo not drawn)	HEK293 tox 79µM, 3T3 cytotox inconclusive
CCOC(=O)CCNC(=O)N1CCC2(CC1)C(=O)N(C(C)C)C2c1ccccc1 (stereo not drawn)	none (no result: FLuc inh, hNpr1 antagonist)
O=C(NC1CCN(c2ccc3nnc(C4CC4)n3n2)C1)C1CCCCC1 (stereo not drawn)	none (no result: FLuc inh, hNpr1 antagonist)
O=C(c1cccc(Cl)c1)N1CCCC(C(=O)N2CCC(N3CCOCC3=O)CC2)C1 (stereo not drawn)	none (no result: FLuc inh, hNpr1 antagonist)
COc1ccc(F)cc1-c1ccc(CN2CCC(NC(=O)C3CCCCC3)C2)cc1 (stereo not drawn)	HEK293 tox 45µM, 3T3 cytotox 32µM (no result: FLuc inh, hNpr1 antagonist)
Cc1ccc(-c2noc([C@@H]3C[C@H](NS(=O)(=O)c4ccc(C)cc4)CN3C)n2)cc1	FLuc inh 22µM, HEK293 tox 71µM, hNpr1 antagonist inconclusive, 3T3 cytotox 89µM
Cc1cccc(-c2nocc2CCC(=O)NC2CCN(Cc3ccccc3)CC2)c1	FLuc inh 32µM, HEK293 tox inconclusive, 3T3 cytotox inconclusive
COCCNC(=O)C1CCCN1Cc1cccc(-c2ccc(C)c(Cl)c2)c1 (stereo not drawn)	HEK293 tox 39.8µM, 3T3 cytotox 35.5µM (no result: FLuc inh, hNpr1 antagonist)
CCNC(=O)C1CCN(C(=O)c2ccc3nc(-c4ccccc4)cn3c2)C1 (stereo not drawn)	FLuc inh 35.5µM
COc1cccc(-c2cccc(CN3CCCC3C(=O)N3CCN(C)CC3)c2)c1 (stereo not drawn)	none (no result: FLuc inh, hNpr1 antagonist)
CCCS(=O)(=O)N[C@H]1C[C@@H](c2nc(-c3ccc(OC)cc3)no2)N(C)C1	FLuc inh inconclusive, HEK293 tox inconclusive
COc1ccc(-c2ccc3c(n2)CN(Cc2ccccc2)C(=O)CO3)cc1F	HEK293 tox 79µM, 3T3 cytotox 79µM
COC(=O)CNC(=O)c1cn2cc(-c3cccc(OC)c3)sc2n1	3T3 cytotox inconclusive (no result: FLuc inh, hNpr1 antagonist)
O=[S+]([O-])(NC1CCN(Cc2cccc(-c3cccs3)c2)CC1)c1ccccc1	HEK293 tox 45µM, 3T3 cytotox 40µM (no result: FLuc inh, hNpr1 antagonist)
COc1ccc(NC(=O)c2cc3c(s2)CN(C2CCCC2)C3)c(C)c1	HEK293 tox inconclusive, 3T3 cytotox inconclusive
CCN1c2cc(C(=O)Nc3ccc(F)c(F)c3)ccc2C(=O)N2CCCCCC21 (stereo not drawn)	HEK293 tox inconclusive, 3T3 cytotox inconclusive
COc1cc2c(cc1OC)C(CNC(=O)c1ccc(C)cc1)N(C(=O)NC(C)C)CC2 (stereo not drawn)	HEK293 tox 39.8µM
CN(CC1CCOCC1)S(=O)(=O)c1ccc(Cl)s1	none
COCCN1Cc2ccc(NCC(C)C)nc2C(C)(C(=O)Nc2cccc(F)c2)C1 (stereo not drawn)	HEK293 tox 45µM, 3T3 cytotox 25µM
NCC(=O)N1CCc2nc(-c3ccco3)nc(N3CC=CCC3)c2CC1	none
Cc1noc(C)c1-c1cnc(NC(=O)c2ccc(Cl)cc2)c2c1CCO2	3T3 cytotox 89µM
Fc1ccc(-c2cnc3n2C[C@H](CNCc2ccccn2)OC3)cc1	HEK293 tox inconclusive
COCCNC(=O)c1coc(COc2ccc3c(c2)C(c2ccc(F)cc2)N(C(=O)C(C)C)CC3)n1 (stereo not drawn)	HEK293 tox 8.9µM
CCC1CN(Cc2cn(-c3ccccc3C)nc2-c2ccc(OC)c(F)c2)CCO1 (stereo not drawn)	HEK293 tox inconclusive, 3T3 cytotox inconclusive
COc1ccc(-c2cc(-c3cnn(C)c3)cn3cncc23)cc1	HEK293 tox inconclusive, 3T3 cytotox 35.5µM
